Shown are actives, neighbours in structure and some others; about 2.6% of the full set was active somewhere.
Prx2 Sm inh: Schistosoma Mansoni Peroxiredoxins (Prx2); S. mansoni Prx2 activity coupled to TGR/GSH (TGR is thioredoxin glutathione reductase), NADPH fluorescence loss, qHTS; Potency, µM; 65,000 tested, 0.07% active; AID 448, 2006
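Activity is read as the drop in NADPH fluorescence (365/450 nm), recorded every 30 sec for 8 min after H2O2 addition. Prx2 is coupled to TGR-driven NADPH oxidation through glutathione, in phosphate buffer pH 7.4.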
AmpC det inh: Promiscuous and Specific Inhibitors of AmpC Beta-Lactamase (assay with detergent). purified AmpC, nitrocefin hydrolysis with detergent. Potency, µM (titrated, usually from 28.7 µM). 71,000 tested, 0.09% active. AID 584, 2007; active means well fitted curve in the direction sought with a large enough effect; inconclusive means small, poorly fitted or top-dose-only effect
Target sequence (P00811 whole entry, looked up): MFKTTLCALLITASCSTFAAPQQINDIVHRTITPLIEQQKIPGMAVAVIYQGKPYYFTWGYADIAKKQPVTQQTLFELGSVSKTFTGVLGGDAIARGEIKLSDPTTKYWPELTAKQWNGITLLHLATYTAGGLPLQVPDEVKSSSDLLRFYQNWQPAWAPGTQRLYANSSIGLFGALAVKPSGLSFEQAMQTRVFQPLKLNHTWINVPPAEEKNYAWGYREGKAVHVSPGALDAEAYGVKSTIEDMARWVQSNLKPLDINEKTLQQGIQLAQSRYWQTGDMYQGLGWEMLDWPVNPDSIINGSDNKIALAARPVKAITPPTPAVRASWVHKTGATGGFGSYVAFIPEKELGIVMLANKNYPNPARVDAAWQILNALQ
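E. coli AmpC (5.3 nM) in 20 mM phosphate pH 7.0 with 0.01% Triton X-100, preincubated 15 min RT with compound; nitrocefin (2 uL of 800 uM stock) hydrolysis followed by 480 nm absorbance every 20 s over 4 min.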
LT uptake inh: qHTS Assay for Anthrax Lethal Toxin Internalization | Cells, anthrax lethal toxin internalization, FRET ratio (460/530) | Potency, µM (titrated, usually from 40 µM), usual class: inhibitors | 70,000 tested, 0.67% active | AID 912, 2007; further: nearly all actives have a fitted effect of over 50% in size
AmpC nodet inh: Promiscuous and Specific Inhibitors of AmpC Beta-Lactamase (assay without detergent); P00811; AmpC nitrocefin hydrolysis, absorbance 480 nm, no detergent; Potency, µM (titrated, usually from 28.7 µM); 71,000 tested, 1.8% active
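AmpC, 20 mM phosphate pH 7.0; 15 min cpd preinc, RT; start with nitrocefin (800 uM stock); A480 kinetic read, 20 s intervals, 4 min. No-enzyme wells = negative control.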
Each line names hits and unclear results; the compound was inactive in the other large screens; [ ] = another dose, or the depositor's remark. Unless noted, the call rests on the fitted dose curve.

O=C(c1ccco1)N(Cc1ccco1)c1ccc(O)cc1	none
COCCCn1c(SCC(=O)NC(C)C)nnc1-c1ccccc1	none
O=C(Cn1ncc2c(=O)oc3ccccc3c21)NCCC1=CCCCC1	none
COc1ccccc1NC(=O)N1CCN(c2ccc3nncn3n2)CC1	AmpC nodet inh 3.98µM[single pt active]
CCOC(=O)CCc1c(C)c2ccc(OCc3nn[nH]n3)cc2oc1=O	LT uptake inh inconclusive
Cn1c(=O)oc2cc(S(=O)(=O)Nc3cccc(F)c3)ccc21	none
COc1ccc(N(CC(=O)N2CC=C(c3ccccc3)CC2)S(=O)(=O)c2c(C)noc2C)cc1	LT uptake inh inconclusive, AmpC nodet inh 3.98µM[single pt active]
CC(=O)c1ccc(OCC(O)CN2CCOCC2)cc1 (stereo not drawn)	AmpC nodet inh 3.98µM[single pt active]
CCn1c2ccccc2c2nnc(SCC(=O)NCCOC)nc21	none
CCC(C)NC(=O)CC1Oc2ccc(C)cc2NC1=O (stereo not drawn)	AmpC nodet inh 3.98µM[single pt active]
O=C1CCc2cc(S(=O)(=O)N3CCCC3C(=O)N3CCN(c4ccccc4)CC3)ccc2N1 (stereo not drawn)	AmpC nodet inh 3.98µM[single pt active]
O=C(NCc1ccc2c(c1)OCO2)c1cccc2c1C(=O)N(C1CCCCC1)C2	AmpC nodet inh 2.5µM[single pt active]
CCOC(=O)C1CCN(C(c2cc(OC)c(OC)c(OC)c2)c2sc3nc(C)nn3c2O)CC1 (stereo not drawn)	LT uptake inh 15.8µM
Cc1ccc(-c2oc3ncnc(N)c3c2-c2ccc(C)cc2)cc1	none
C=CS(=O)(=O)c1ccc(Oc2ccc(S(=O)(=O)C=C)cc2)cc1	Prx2 Sm inh inconclusive, LT uptake inh 3.98µM
O=C(Nc1ccc(F)c(Cl)c1)c1ccc2c(=O)n3c(nc2c1)CCCCC3	none
CCc1ccc(NC2=NCC(=O)N2Cc2ccc3c(c2)OCO3)cc1	LT uptake inh 10µM
CC(C)CCOC(=O)C1C2C=CC3(CN(Cc4cccs4)C(=O)C13)O2 (stereo not drawn)	AmpC nodet inh 4µM[single pt active]
CCCC1(C(=O)OC)NC(c2cc(OC)c(OC)c(OC)c2)C2C(=O)N(CC)C(=O)C21 (stereo not drawn)	none
O=C(CSc1nnc(Cc2cc(=O)[nH]c(=O)[nH]2)n1-c1ccc(Cl)cc1)NC1CCCC1	AmpC nodet inh 3.98µM[single pt active]
Cc1nc2cc(-c3cccc(F)c3)nn2c(C)c1CCC(=O)NC(C)CCc1ccco1 (stereo not drawn)	LT uptake inh inconclusive (no result: Prx2 Sm inh)
Cc1cc(C)c(C)c(OCC(=O)NCCN(C)C)c1	none
CCOCCCNC(=O)Cn1ncc2c(=O)oc3ccccc3c21	AmpC nodet inh 4µM[single pt active]
COc1ccc(C)cc1-n1nnnc1SCc1cn2ccsc2n1	none
CNCCCC1c2ccccc2C=Cc2ccccc21	none
CC(C)=CCC1(CC=C(C)C)C(=O)C(C(=O)c2ccccc2)=C2OC(C)(C)CCC2(CC=C(C)C)C1=O (stereo not drawn)	none (no result: Prx2 Sm inh, AmpC det inh, AmpC nodet inh)
CCN(CC)CCCCn1c(-c2ccccc2)nc2c(Nc3ccccc3)nc(C)nc21	LT uptake inh 16µM (no result: Prx2 Sm inh)
Cc1onc(-c2ccccc2Cl)c1C(=O)OCn1nnc2ccccc2c1=O	none (no result: Prx2 Sm inh)
C=CCn1c(O)c(C=Nc2ccc(OC)cc2C)c(=O)[nH]c1=O	none
CC[n+]1cc(-c2ccccc2)nc(N2CCOCC2)n1	AmpC nodet inh 15.8µM[single pt active]
CCOC(=O)C1=C(C)NC(=O)NC1c1ccc(OCC(=O)N2CCCCC2)cc1 (stereo not drawn)	none
COc1ccc(-n2nnc3c(=O)n(CC(=O)N4CCC(C)CC4)cnc32)cc1	none
CNC(=O)c1ccc2snnc2c1	AmpC nodet inh 3.98µM[single pt active]
COc1ccc(Br)cc1C1CC(=O)N2CN(Cc3ccccc3)CSC2=C1C#N (stereo not drawn)	LT uptake inh inconclusive, AmpC nodet inh 2µM
O=C1CCc2cc(S(=O)(=O)N3CCCC3C(=O)N3CCN(c4ccccc4F)CC3)ccc2N1 (stereo not drawn)	none
COc1ccc(-n2c(Cc3cc(=O)[nH]c(=O)[nH]3)nnc2SCC(=O)NC2CCCC2)cc1	AmpC nodet inh 3.98µM[single pt active]
O=C(Nc1cccc(Cl)c1)c1ccc2c(=O)n3c(nc2c1)CCCCC3	LT uptake inh 12.6µM
CCN(CC)c1ccc(NC(=O)c2ccc(Br)o2)cc1	LT uptake inh 13µM (no result: Prx2 Sm inh)
CCCCNC(=O)CS(=O)Cc1nc(-c2cccc(C)c2)oc1C (stereo not drawn)	AmpC nodet inh 4µM[single pt active]
NC(=O)c1cc(-c2ccccc2)nc(N2CCOCC2)n1	AmpC nodet inh inconclusive (no result: Prx2 Sm inh)

Screening results: PubChem, National Center for Advancing Translational Sciences (NCATS)
